Results as given in the supplement of paper PMC11001985.

compound: C#CCNC(=O)CCSSCCC(=O)NCCc1ccc(C=O)c(C=O)c1; assay: lysine labeling ratio R10:1 (500 µM / 50 µM probe), SILAC-ABPP in living cells; higher = lower intrinsic lysine reactivity toward the probe, active = 2 or less; details: HeLa; probe concentrations 500 vs 50 µM
Outline: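 Living SILAC light and heavy HeLa cells in PBS at room temperature were treated with an alkyne-tagged, disulfide-linked lysine probe at 50 µM or 500 µM, with forward and reverse label swaps. The mixed lysates were clicked to biotin-azide, digested with trypsin, captured on neutravidin, released with DTT, alkylated and run by LC-MS/MS on a TIMS-TOF Pro. R for each lysine is the filtered median high-probe/low-probe MS1 peptide ratio, taken again as the median over forward and reverse replicates. Any value above 20 is set to 20.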

Chain of UniProt P56199 (P56199 whole entry): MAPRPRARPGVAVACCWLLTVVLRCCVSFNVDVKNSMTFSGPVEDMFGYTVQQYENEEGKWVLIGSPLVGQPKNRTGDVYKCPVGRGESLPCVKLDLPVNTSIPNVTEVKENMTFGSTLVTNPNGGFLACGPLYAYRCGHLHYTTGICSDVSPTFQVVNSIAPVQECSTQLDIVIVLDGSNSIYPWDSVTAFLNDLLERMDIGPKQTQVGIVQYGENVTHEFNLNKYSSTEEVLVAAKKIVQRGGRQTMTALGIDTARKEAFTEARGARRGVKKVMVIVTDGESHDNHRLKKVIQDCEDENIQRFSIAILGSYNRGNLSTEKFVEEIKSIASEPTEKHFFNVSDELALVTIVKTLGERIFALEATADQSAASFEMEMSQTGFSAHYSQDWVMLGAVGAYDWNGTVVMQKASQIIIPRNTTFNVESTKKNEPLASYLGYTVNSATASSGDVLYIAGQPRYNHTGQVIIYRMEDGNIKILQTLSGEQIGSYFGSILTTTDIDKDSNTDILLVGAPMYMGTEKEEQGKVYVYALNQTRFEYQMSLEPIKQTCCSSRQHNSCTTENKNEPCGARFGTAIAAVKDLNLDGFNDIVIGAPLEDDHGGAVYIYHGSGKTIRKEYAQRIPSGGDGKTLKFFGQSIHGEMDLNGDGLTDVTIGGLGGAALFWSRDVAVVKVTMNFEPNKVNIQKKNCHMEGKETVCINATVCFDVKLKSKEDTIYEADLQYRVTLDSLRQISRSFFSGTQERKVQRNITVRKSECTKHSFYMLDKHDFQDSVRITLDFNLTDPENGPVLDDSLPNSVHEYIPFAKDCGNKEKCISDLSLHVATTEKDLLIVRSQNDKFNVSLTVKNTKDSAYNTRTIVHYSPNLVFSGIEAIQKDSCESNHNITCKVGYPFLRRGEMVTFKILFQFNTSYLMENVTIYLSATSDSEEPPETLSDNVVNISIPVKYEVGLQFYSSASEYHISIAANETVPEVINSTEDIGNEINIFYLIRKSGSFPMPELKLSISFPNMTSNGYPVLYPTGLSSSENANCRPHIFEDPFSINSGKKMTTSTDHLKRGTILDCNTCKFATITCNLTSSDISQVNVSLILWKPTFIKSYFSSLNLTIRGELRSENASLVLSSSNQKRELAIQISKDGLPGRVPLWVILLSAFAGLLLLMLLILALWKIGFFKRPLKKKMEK
Chain of UniProt P50454 (P50454 whole entry): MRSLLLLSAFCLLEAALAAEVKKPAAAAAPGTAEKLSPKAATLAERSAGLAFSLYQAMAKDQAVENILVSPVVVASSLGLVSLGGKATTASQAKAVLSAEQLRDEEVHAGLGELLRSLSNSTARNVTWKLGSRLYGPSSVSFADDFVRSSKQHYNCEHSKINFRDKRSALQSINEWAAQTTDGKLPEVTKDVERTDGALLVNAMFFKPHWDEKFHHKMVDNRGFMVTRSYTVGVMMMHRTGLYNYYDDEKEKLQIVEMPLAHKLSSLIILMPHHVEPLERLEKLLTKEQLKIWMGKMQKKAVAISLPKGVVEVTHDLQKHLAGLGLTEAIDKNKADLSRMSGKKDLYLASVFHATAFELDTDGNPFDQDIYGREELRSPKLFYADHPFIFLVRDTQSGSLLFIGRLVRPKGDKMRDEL
Chain of UniProt P56192 (P56192 whole entry): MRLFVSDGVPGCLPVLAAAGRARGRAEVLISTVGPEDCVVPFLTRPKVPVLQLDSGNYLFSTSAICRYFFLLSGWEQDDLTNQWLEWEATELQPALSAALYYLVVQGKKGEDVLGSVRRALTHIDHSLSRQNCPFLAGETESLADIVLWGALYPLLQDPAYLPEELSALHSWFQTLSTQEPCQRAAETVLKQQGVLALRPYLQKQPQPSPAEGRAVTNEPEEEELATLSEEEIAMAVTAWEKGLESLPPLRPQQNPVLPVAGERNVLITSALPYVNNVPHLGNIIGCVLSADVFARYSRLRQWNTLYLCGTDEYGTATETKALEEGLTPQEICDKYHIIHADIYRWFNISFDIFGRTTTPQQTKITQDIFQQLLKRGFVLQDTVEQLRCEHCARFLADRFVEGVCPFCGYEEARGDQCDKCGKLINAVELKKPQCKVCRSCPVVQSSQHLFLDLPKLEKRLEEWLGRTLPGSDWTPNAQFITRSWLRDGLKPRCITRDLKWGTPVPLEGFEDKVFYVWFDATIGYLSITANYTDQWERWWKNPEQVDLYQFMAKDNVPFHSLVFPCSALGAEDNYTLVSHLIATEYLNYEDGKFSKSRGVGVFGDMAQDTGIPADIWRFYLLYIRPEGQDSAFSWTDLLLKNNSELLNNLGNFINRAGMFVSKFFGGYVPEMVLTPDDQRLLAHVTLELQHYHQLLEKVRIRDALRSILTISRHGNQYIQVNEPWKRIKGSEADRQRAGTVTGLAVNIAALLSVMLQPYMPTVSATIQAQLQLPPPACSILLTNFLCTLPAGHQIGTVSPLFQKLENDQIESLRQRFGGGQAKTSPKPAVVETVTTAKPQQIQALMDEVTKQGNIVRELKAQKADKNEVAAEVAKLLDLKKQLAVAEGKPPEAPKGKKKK
Chain of UniProt P16422 (P16422 whole entry): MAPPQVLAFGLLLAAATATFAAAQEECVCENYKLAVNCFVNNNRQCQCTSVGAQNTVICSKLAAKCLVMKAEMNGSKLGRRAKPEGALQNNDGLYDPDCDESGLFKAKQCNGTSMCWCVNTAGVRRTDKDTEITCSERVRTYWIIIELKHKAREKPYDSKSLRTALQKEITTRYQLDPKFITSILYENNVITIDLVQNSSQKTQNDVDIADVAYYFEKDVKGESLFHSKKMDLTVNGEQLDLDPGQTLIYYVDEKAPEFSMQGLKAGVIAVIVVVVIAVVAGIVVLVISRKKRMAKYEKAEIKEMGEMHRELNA
Chain of UniProt Q04837 (Q04837 whole entry): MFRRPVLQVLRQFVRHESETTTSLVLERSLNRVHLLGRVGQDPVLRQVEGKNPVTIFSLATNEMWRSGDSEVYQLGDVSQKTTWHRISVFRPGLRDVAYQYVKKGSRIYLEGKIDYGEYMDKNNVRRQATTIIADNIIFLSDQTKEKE
Chain of UniProt P78371 (P78371 whole entry): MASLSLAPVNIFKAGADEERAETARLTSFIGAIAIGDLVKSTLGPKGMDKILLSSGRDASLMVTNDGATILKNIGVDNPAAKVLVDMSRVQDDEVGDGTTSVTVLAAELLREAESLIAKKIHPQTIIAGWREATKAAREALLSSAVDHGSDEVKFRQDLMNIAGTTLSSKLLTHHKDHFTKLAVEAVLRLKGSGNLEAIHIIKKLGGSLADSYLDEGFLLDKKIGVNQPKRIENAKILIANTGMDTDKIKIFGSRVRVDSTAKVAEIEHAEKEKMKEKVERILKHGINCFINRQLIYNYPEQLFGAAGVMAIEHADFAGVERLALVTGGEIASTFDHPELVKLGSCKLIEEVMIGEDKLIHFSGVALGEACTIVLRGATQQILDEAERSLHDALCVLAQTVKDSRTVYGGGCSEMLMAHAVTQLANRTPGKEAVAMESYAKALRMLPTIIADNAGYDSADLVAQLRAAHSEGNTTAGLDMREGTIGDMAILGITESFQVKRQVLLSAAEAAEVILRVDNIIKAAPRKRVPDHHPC
Chain of UniProt P10646 (P10646 whole entry): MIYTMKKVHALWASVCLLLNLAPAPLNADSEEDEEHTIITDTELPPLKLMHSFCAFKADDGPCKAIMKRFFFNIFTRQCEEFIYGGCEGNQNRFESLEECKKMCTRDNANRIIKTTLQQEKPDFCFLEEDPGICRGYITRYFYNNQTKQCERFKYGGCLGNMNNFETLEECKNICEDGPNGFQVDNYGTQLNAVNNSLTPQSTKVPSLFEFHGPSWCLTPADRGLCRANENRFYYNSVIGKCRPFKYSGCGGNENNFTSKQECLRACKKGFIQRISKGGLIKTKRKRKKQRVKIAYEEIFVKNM
Chain of UniProt P23528 (P23528 whole entry): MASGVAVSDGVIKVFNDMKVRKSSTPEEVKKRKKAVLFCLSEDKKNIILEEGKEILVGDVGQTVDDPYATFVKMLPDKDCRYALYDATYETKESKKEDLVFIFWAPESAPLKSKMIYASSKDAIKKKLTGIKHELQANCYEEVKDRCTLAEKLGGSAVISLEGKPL
Chain of UniProt Q8N441 (Q8N441 whole entry): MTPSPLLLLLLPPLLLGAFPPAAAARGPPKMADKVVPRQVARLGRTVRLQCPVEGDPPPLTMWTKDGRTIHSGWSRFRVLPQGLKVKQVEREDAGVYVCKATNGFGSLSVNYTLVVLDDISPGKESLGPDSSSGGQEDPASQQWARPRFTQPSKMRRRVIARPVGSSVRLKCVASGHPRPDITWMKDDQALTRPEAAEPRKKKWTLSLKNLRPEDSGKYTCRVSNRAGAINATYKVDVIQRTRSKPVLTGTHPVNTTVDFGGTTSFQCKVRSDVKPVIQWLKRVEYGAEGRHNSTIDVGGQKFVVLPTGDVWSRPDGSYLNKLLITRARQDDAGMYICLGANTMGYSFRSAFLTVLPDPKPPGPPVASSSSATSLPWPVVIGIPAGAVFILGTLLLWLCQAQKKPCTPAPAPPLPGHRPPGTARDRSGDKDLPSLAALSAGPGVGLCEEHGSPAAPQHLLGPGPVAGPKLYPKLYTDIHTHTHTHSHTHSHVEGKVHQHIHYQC
Chain of UniProt P05787 (P05787 whole entry): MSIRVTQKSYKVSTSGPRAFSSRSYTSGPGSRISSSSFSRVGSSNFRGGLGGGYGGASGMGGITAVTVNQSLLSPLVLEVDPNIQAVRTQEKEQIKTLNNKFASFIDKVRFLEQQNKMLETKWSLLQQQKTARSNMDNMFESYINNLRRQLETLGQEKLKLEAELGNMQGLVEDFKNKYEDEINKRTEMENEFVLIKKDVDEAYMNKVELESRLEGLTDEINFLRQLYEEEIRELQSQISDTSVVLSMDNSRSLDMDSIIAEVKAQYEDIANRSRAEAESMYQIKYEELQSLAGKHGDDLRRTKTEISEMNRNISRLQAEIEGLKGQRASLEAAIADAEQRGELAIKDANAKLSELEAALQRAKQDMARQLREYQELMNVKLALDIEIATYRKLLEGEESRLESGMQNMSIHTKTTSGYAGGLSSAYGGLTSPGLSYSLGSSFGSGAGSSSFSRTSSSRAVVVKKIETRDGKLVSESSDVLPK

| Target | lysine labeling ratio R10:1 |
| --- | --- |
| SPTAN1 (lysine site: K296) (UniProt Q13813) | 2.12 (inactive) |
| DDX5 (lysine site: K490) (UniProt P17844) | 5.18 (inactive) |
| TCP1 (lysine site: K199) (UniProt P17987) | 4.14 (inactive) |
| FAS (lysine site: K126) (UniProt P25445) | 2.16 (inactive) |
| LAMC1 (lysine site: K1354) (UniProt P11047) | 1.67 (active) |
| CCT4 (lysine site: K395) (UniProt P50991) | 3.34 (inactive) |
| EPCAM (lysine site: K129) (UniProt P16422) | 6.18 (inactive) |
| UniProt Q15149 (lysine site: K2255) | 4.45 (inactive) |
| SPTBN1 (lysine site: K1939) (UniProt Q01082) | 3.41 (inactive) |
| ITGA1 (lysine site: K81) (UniProt P56199) | 2.7 (inactive) |
| ITGA1 (lysine site: K546) (UniProt P56199) | 0.96 (active) |
| GALNT2 (lysine site: K363) (UniProt Q10471) | 3.95 (inactive) |
| UniProt Q9UHI8 (lysine site: K655) | 2.17 (inactive) |
| IGF2R (lysine site: K808) (UniProt P11717) | 5.23 (inactive) |
| UniProt P46781 (lysine site: K139) | 3 (inactive) |
| UniProt Q15149 (lysine site: K2553) | 3.44 (inactive) |
| CD109 (lysine site: K127) (UniProt Q6YHK3) | 12 (inactive) |
| SERPINH1 (lysine site: K410) (UniProt P50454) | 4.84 (inactive) |
| UniProt Q8N441 (lysine site: K30) | 3.03 (inactive) |
| UniProt P62805 (lysine site: K92) | 7.01 (inactive) |

| Target | lysine labeling ratio R10:1 |
| --- | --- |
| ITGA6 (lysine site: K615) (UniProt P23229) | 6.91 (inactive) |
| UniProt P05787 (lysine site: K198) | 7.97 (inactive) |
| UniProt P14618 (lysine site: K66) | 1.62 (active) |
| UniProt Q9UKX5 (lysine site: K150) | 2.51 (inactive) |
| ROBO1 (lysine site: K214) (UniProt Q9Y6N7) | 4.58 (inactive) |
| SERPINH1 (lysine site: K413) (UniProt P50454) | 4.84 (inactive) |
| FLNA (lysine site: K2473) (UniProt P21333) | 3.58 (inactive) |
| CAPZA1 (lysine site: K19) (UniProt P52907) | 2.43 (inactive) |
| MARS (lysine site: K726) (UniProt P56192) | 0.748 (active) |
| HSP90B1 (lysine site: K547) (UniProt P14625) | 3.04 (inactive) |
| SSBP1 (lysine site: K81) (UniProt Q04837) | 4.93 (inactive) |
| ITGA1 (lysine site: K292) (UniProt P56199) | 2.63 (inactive) |
| UniProt P25705 (lysine site: K261) | 2.94 (inactive) |
| CFL1 (lysine site: K164) (UniProt P23528) | 4.91 (inactive) |
| CCT2 (lysine site: K284) (UniProt P78371) | 1.69 (active) |
| TFPI (lysine site: K68) (UniProt P10646) | 1.41 (active) |
| FAT1 (lysine site: K369) (UniProt Q14517) | 1.01 (active) |
| STMN1 (lysine site: K119) (UniProt P16949) | 1.62 (active) |
| UniProt O95084 (lysine site: K185) | 2.74 (inactive) |
| CACYBP (lysine site: K212) (UniProt Q9HB71) | 1.91 (active) |
